Assay results from PubChem BioAssay (NCATS).
Results filed as inconclusive are left out. Calls of active or inactive are those of the source. Calls follow the shape of the dose curve; as a rule, active = well fitted inhibition curve with a large enough effect; inconclusive = small, poorly fitted or top-dose-only effect; inactive = no such curve, though single readings can be large or run the other way.
% is scaled to controls: 0 for no effect and ±100 for the full control effect; potency is read from the fitted curve at half-maximal effect.

Test: Primary qHTS for inhibitors of nuclear receptor binding SET domain protein 2 (NSD2) in an RCH-ACV wild type WT cells (2C) (AID 1645877); also: nearly all actives have a fitted effect of over 70% in size
Conditions: RCH-ACV (leukaemia line) NSD2 WT (2C) viability, CellTiter-Glo, 72 h; series mostly up to 44.9 µM; activity change, negative = cell killing: at the top concentration
For `CO[C@H]1/C=C/C=C/C=C/C[C@H](OC(=O)[C@@H](C)NC(=O)C2CCCCC2)[C@H](C)[C@@H](O)/C(C)=C/CCc2cc(O)cc(c2)NC(=O)C1`, the Potency was 242 nM (active).
With `C=CC(C)(C)C12C=C(OC)C(=O)N3C(C(C)C)C(=O)NC31N(OC)c1ccccc12` (stereo unspecified) the “activity change, negative = cell killing” value was -6.67% [at 17.3 µM] (inactive).
For `O=C(O)Cc1cn(C2OCC(O)C(O)C2O[C@@H]2O[C@H](CO)[C@@H](O)[C@H](O)[C@H]2O)c2ccccc12` (stereo partly specified), the “outcome” value was “inactive [at 17.3 µM]”.
With `CC1CCC2C(C)(C)[C@@H](O)CC[C@]2(C)C12Cc1c(O)cc3c(c1O2)CN(C(CCC(=O)O)C(=O)O)C3=O` (stereo partly specified) the “activity change, negative = cell killing” value was -12.7% [at 17.3 µM] (inactive).
For `CC(C)(O)c1ccc2c(c1)C(O)C[C@H]1[C@](C)(C(=O)O)CCC[C@]21C` (stereo partly specified), the “outcome” value was “inactive”.
In the case of `COC(=O)[C@@H](O)[C@H]1[C@@]2(C)CC3(O)[C@@H](C(=O)[C@H]2O)[C@]24O[C@]25CC(=O)O[C@@H](c2ccoc2)[C@]5(C)CCC4[C@]13C` (stereo partly specified), the “activity change, negative = cell killing” value is reported as -4.92% [at 17.3 µM] (inactive).
In the case of `CC1(C)CC2=C3C=CC4C5(C)CCC(O)C(C)(C)C5CCC4(C)C3(C)CCC2(C)C(O)C1` (stereo unspecified), the “activity change, negative = cell killing” value is reported as -17.1% [at 17.3 µM] (inactive).
With `CC(=O)N1CCc2ccc(O)c(OC3OC(COC4OCC(O)(CO)C4O)C(O)C(O)C3O)c2C1Cc1ccc(O)cc1` (stereo unspecified) the “activity change, negative = cell killing” value was -0.479% [at 17.3 µM] (inactive).
With `COc1c2c(c(C)c3c1C(=O)OC3)OC1(C)CC(O)C34OC(OC)(CC(OC(C)=O)C3(C)C1C2)OC4(C)C` (stereo unspecified) the “activity change, negative = cell killing” value was -5.38% [at 17.3 µM] (inactive).
With `CC1(C)CC[C@]2(C(=O)O)CC[C@]3(C)C(=CCC4[C@@]5(C)CC[C@H](O[C@@H]6O[C@H](C(=O)O)[C@@H](O[C@@H]7OC[C@@H](O)[C@H](O)[C@H]7O)[C@H](O)[C@H]6O)C(C)(C)C5CC[C@]43C)C2C1O` (stereo partly specified) the “activity change, negative = cell killing” value was 1.48% [at 17.3 µM] (inactive).
For `CC1(C)CC[C@]2(C(=O)O)CC[C@]3(C)C(=CCC4[C@@]5(C)C[C@@H](O)[C@H](O)C(C)(C)C5CC[C@]43C)C2C1` (stereo partly specified), the “activity change, negative = cell killing” value was -13.8% [at 17.3 µM] (inactive).
With `C=C1CN(Cc2ccc(C(=O)Nc3ccccc3N)cc2)C(=O)c2ccccc21` the Potency was 230 nM (active).
With `CC(=O)OC1C(=O)C2(C)C(O)CC3OCC3(OC(C)=O)C2C(OC(=O)c2ccccc2)C2(O)CC(OC(=O)C(O)C(NC(=O)c3ccccc3)c3ccccc3)C(C)=C1C2(C)C` (stereo unspecified) the Potency was 6.5 nM (active).
With `O=C(O)/C=C/c1ccc(O)c(O[C@@H]2O[C@H](CO)[C@@H](O)[C@H](O)[C@H]2O)c1` the “outcome” value was “inactive”.
For `C=C1CC2C(C)(CCC(=O)O)C(C(C)(C)O)CCC2(C)C2C(=O)OC(C)(C(=O)OC)C(=O)C12C` (stereo unspecified), the “activity change, negative = cell killing” value was 3.16% [at 17.3 µM] (inactive).
In the case of `C[C@@H]1C(=O)O[C@H]2C[C@]34[C@H]5C[C@@H](C(C)(C)C)[C@]36[C@@H](OC(=O)[C@H]6O)O[C@]4(C(=O)O5)[C@]21O`, the “activity change, negative = cell killing” value is reported as -21.2% [at 17.3 µM] (inactive).
With `COC(=O)C12C(=O)C(C)=C(O)C1(C)C(C)=CC1C3(CO)CCC(O)C(C)(C)C3CCC12C` (stereo unspecified) the “activity change, negative = cell killing” value was -26.8% [at 17.3 µM] (inactive).
For `CC1(C(=O)O)CCCC2(C)C3=CCC4CC3(CCC12)CC4CO` (stereo unspecified), the “activity change, negative = cell killing” value was -22.6% (inactive).
In the case of `C=C1CCC2C(C)(C(=O)O)CCCC2(C)C1CCC(C)CC(=O)O` (stereo unspecified), the “activity change, negative = cell killing” value is reported as -24.9% (inactive).
In the case of `CC(=O)O[C@@H]1[C@@H](CO)O[C@@](CO)(O[C@H]2O[C@H](COC(=O)/C=C/c3ccccc3)[C@@H](O)[C@H](O)[C@H]2O)[C@H]1O`, the “activity change, negative = cell killing” value is reported as -20.4% [at 17.3 µM] (inactive).
With `CC1OC(OC2C(CO)OC(OCC3OC(OC(=O)C45CCC(C)(C)CC4C4=CCC6C7(C)CCC(OC8OC(CO)C(O)C(OC9OC(CO)C(O)C(O)C9O)C8O)C(C)(C)C7CCC6(C)C4(C)CC5)C(O)C(O)C3O)C(O)C2O)C(O)C(O)C1OC1OC(CO)C(O)C(O)C1O` (stereo unspecified) the activity change, negative = cell killing was -10.4% [at 9.23 µM] (inactive).
For `C/C(=C\CCC(C)CCO)C(=O)O[C@@H]1[C@@H](O)[C@H](OC2OC=C(C(=O)O)C3CCC(C)(O)C23)O[C@H](CO)[C@H]1O` (stereo partly specified), the “activity change, negative = cell killing” value was -5.76% [at 17.3 µM] (inactive).
For `COc1ccc(CC2C(=O)NC(C)C(=O)N(C)C3Cc4ccc(cc4)Oc4cc(ccc4OC4OC(CO)C(O)C(O)C4O)CC(C(=O)NC(C)C(=O)NC(C)C(=O)N2C)N(C)C3=O)cc1` (stereo unspecified), the Potency was 9.7 nM (active).
With `C=C1CC[C@@H]2[C@](C)(CO[C@@H]3O[C@H](CO)[C@@H](O)[C@H](O)[C@H]3O)[C@H](O)CC[C@@]2(C)[C@@H]1C/C=C1/C(=O)OC[C@H]1O` the “activity change, negative = cell killing” value was -7.26% [at 17.3 µM] (inactive).
With `CC(C)CC1NC(=O)C2CC3(O)c4ccccc4NC3N2C1=O` (stereo unspecified) the “activity change, negative = cell killing” value was -7.73% (inactive).
With `CC(C)C[C@H](CC(=O)NO)C(=O)N[C@@H](Cc1ccc2ccccc2c1)C(=O)N[C@@H](C)C(=O)NCCN` the “activity change, negative = cell killing” value was -10.4% (inactive).
